# Results: PubChem BioAssay
# Activity calls are given as the source filed them.
# What was measured:
# [1] = test system: Plasmodium falciparum Sir2 (PF13_0152, Sir2A); assay: Plasmodium falciparum Sir2A binding compounds – biochemical, small-molecule microarray, 635 nm fluorescence, primary screen (AID 1098); settings: fluorescence 635 nm, higher = more signal;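 further: score merges spot fluorescence intensity with its signal-to-noise ratio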
# [2] = probe aDKK1 binding to arrayed compounds – biochemical, biotinylated probe, 635/667 nm fluorescence, primary screen (AID 1099); settings: small-molecule microarray, higher = more signal;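 further: score merges 667nm spot fluorescence with signal to noise across triplicate slides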
# [3] = probe aCHRDL2 binding to arrayed compounds – biochemical, biotinylated probe, 635/667 nm fluorescence, primary screen (AID 1100); settings: small-molecule microarray, higher = more signal
# [4] = change in splice reporter luminescence, either direction, cell-based, HEK293, spliceosome inhibition project, primary screen (AID 1101); settings: HEK293 splicing luciferase reporter, 24 h, higher = more signal, called active from +8 up or from −8 down;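 further: HEK293 cells carrying a splicing-competent luciferase reporter gene; test concentration not given here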
# [5] = target: Fibroblast growth factor 10 (Homo sapiens) (UniProt O15520); assay: compounds binding fibroblast growth factor 10 – biochemical, small-molecule microarray, 635 nm fluorescence, primary screen (AID 1102); settings: FGF10 binding, fluorescence 635 nm, higher = more signal
# Sequence of Fibroblast growth factor 10 (Homo sapiens) (O15520 whole entry, looked up): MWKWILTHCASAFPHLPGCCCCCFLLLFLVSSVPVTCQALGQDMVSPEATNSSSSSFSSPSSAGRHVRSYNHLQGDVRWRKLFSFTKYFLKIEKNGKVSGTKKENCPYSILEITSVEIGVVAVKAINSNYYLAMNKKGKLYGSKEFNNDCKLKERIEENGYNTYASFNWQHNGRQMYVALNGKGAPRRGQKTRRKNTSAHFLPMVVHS
# [6] = test system: glycogen synthase kinase-3 (GSK3A per assay name; protocol says GSK3B); assay: compounds binding glycogen synthase kinase-3 – biochemical, small-molecule microarray, 635 nm fluorescence, GSK3A, primary screen (AID 1103); settings: fluorescence 635 nm, higher = more signal; further: the record names both GSK3A and GSK3B
# [7] = target: Epidermal growth factor receptor (Homo sapiens) (UniProt P00533); assay: compounds binding epidermal growth factor receptor – biochemical, small-molecule microarray, 635 nm fluorescence, primary screen (AID 1104); settings: EGFR binding, higher = more signal;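 further: score merges 667 nm emission intensity with spot signal to noise over triplicate slides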
# Sequence of Epidermal growth factor receptor (Homo sapiens) (P00533 whole entry, looked up): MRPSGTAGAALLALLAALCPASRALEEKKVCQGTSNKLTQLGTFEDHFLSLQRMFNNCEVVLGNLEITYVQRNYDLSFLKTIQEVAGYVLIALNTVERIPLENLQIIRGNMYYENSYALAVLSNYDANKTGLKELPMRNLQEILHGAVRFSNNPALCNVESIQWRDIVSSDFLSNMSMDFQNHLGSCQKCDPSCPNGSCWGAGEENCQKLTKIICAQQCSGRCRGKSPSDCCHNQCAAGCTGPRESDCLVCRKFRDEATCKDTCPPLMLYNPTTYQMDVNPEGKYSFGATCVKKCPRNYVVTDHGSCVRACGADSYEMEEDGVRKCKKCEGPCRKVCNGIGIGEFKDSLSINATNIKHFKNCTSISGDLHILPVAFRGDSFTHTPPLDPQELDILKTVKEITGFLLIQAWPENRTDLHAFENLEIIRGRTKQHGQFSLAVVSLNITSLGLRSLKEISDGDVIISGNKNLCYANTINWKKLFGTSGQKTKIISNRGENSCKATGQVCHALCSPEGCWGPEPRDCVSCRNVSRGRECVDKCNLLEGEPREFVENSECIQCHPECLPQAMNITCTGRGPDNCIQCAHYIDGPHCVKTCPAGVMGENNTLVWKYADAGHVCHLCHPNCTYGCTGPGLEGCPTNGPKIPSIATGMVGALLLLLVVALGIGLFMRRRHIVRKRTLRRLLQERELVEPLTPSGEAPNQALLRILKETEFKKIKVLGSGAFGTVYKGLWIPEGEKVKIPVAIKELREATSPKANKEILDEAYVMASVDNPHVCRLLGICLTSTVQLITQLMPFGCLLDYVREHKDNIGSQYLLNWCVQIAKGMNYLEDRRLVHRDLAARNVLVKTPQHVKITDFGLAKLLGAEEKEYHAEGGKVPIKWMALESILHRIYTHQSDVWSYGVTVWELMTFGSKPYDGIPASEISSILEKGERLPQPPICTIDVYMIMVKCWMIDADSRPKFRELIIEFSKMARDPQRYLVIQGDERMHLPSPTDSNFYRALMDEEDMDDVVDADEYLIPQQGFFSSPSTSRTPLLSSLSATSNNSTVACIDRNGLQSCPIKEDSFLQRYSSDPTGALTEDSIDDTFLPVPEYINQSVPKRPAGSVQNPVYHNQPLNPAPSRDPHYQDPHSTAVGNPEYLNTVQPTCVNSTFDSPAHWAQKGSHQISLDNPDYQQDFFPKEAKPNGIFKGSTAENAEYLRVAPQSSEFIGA
# [8] = target: Follistatin-related protein 3 (Homo sapiens) (UniProt O95633); assay: compounds binding follistatin-related protein 3 – biochemical, small-molecule microarray, 635 nm fluorescence, primary screen (AID 1105); settings: FSTL3 binding, higher = more signal;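 further: score merges emission near 667 nm and signal to noise per printed spot across three slides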
# Sequence of Follistatin-related protein 3 (Homo sapiens) (O95633 whole entry, looked up): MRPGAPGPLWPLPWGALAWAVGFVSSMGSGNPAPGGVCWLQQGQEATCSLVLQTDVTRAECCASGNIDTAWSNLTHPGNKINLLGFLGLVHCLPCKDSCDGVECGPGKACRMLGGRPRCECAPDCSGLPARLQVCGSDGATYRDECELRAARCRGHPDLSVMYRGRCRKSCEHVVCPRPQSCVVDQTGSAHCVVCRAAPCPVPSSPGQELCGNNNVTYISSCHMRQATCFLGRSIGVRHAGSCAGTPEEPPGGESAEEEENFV
# [9] = target: Dickkopf-related protein 1 (Homo sapiens) (UniProt O94907); assay: small molecules binding DKK1 protein – biochemical, small-molecule microarray, 635 nm fluorescence scan, primary screen (AID 1106); settings: higher = more signal;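 further: score merges emission near 667 nm with signal to noise over three replicate slides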
# Sequence of Dickkopf-related protein 1 (Homo sapiens) (O94907 whole entry, looked up): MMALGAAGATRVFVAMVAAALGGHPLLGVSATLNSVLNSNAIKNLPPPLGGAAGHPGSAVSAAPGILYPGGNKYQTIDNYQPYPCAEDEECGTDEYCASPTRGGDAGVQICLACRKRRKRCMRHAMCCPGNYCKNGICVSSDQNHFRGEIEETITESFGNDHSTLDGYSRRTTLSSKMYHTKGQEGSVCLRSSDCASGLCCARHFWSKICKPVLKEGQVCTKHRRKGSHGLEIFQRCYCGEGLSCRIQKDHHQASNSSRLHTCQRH
# [10] = test system: Inhibin beta A chain (activin A); assay: small molecules binding activin A – biochemical, small-molecule microarray, 635 nm fluorescence scan, primary screen (AID 1107); settings: INHBA, higher = more signal;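 further: mouse activin A protein probed at 4.33 µg/mL on printed slides; score merges bound-protein fluorescence near 667 nm with spot signal-to-noise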
# [11] = test system: Human papillomavirus type 1a protein E7 (residues 44-93); assay: small molecules binding HPV E7 44-93 – biochemical, small-molecule microarray, residues 44-93, 635 nm fluorescence, primary screen (AID 1108); settings: fluorescence 635 nm, higher = more signal;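 further: E7 fragment applied at 1 µg/mL in TBST for 1 h at 4 C; score combines spot fluorescence with its signal to noise ratio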
# [12] = hepatitis C replication reporter changes, two-sided – Huh7 cells, luciferase reporter, HCV replication inhibitor project, primary screen (AID 1109); settings: Huh7 HCV replicon luciferase reporter, 48 h; higher = more signal;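 further: huh7 hepatoma cells harbouring a luciferase neomycin HCV replicon reporter; luciferase luminescence as measure of HCV replicon replication; test concentration not given here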
# [13] = target: Left-right determination factor 2 (Homo sapiens) (UniProt O00292); assay: small molecules binding LEFTY2 protein – biochemical, small-molecule microarray, 635 nm fluorescence scan, primary screen (AID 1110); settings: higher = more signal
# Sequence of Left-right determination factor 2 (Homo sapiens) (O00292 whole entry, looked up): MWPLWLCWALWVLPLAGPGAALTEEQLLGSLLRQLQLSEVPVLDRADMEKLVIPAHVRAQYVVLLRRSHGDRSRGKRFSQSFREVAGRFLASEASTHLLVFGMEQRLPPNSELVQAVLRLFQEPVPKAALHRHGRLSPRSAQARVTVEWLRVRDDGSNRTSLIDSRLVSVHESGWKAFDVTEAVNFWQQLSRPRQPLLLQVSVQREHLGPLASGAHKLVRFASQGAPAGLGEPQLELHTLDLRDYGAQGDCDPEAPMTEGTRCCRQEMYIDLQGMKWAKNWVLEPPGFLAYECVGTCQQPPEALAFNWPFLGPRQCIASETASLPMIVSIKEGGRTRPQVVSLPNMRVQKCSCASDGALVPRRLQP
# [14] = target: Calmodulin-1 (Homo sapiens) (UniProt P0DP23); assay: small molecules binding calmodulin-1 with EGTA – biochemical, small-molecule microarray, Cy5-labelled CALM1, profiling panel (AID 1111); settings: Cy5-CALM1 binding fluorescence, higher = more signal;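 further: labelled calmodulin applied in Tris saline Tween buffer holding calcium plus EGTA and DTT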
# [15] = target: Calmodulin-1 (Homo sapiens) (UniProt P0DP23); assay: small molecules binding Ca-loaded calmodulin-1 – biochemical, small-molecule microarray, Cy5-labelled CALM1, plus calcium, artefact control for SMM control-protein annotation, profiling panel (AID 1112); settings: Cy5-CALM1 binding fluorescence, higher = more signal;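 further: score merges spot fluorescence with signal to noise from triplicate slides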
# [16] = probe aWnt5a binding to arrayed compounds – biochemical, biotinylated probe, 635/667 nm fluorescence, primary screen (AID 1113); settings: small-molecule microarray, higher = more signal;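 further: score merges 667 nm fluorescence intensity with signal-to-noise per printed feature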
# [17] = probe aShh binding to arrayed compounds – biochemical, biotinylated probe, 635/667 nm fluorescence, primary screen (AID 1114); settings: small-molecule microarray, higher = more signal;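 further: probe is biotin-labelled aShh protein from a stem cell growth factor screen; measures binding of labelled protein to compounds printed on the slide; score merges feature fluorescence at 667 nm with signal-to-noise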
# [18] = probe aNog binding to arrayed compounds – biochemical, biotinylated probe, 635/667 nm fluorescence, primary screen (AID 1115); settings: small-molecule microarray, higher = more signal;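 further: probe is biotinylated aNog protein used at 0.15 µg/mL for 1 h at 4 C; z-score combines 667 nm fluorescence of each spot with its signal to noise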
# [19] = target: Torsin-1A-interacting protein 1 (Homo sapiens) (UniProt Q5JTV8); assay: compound microarray binding of lysate hLAP1 – cell lysate, small-molecule microarray, COS7 lysate, 635/667 nm fluorescence, primary screen (AID 1116); settings: 635 nm fluorescence, higher = more signal
# Sequence of Torsin-1A-interacting protein 1 (Homo sapiens) (Q5JTV8 whole entry, looked up): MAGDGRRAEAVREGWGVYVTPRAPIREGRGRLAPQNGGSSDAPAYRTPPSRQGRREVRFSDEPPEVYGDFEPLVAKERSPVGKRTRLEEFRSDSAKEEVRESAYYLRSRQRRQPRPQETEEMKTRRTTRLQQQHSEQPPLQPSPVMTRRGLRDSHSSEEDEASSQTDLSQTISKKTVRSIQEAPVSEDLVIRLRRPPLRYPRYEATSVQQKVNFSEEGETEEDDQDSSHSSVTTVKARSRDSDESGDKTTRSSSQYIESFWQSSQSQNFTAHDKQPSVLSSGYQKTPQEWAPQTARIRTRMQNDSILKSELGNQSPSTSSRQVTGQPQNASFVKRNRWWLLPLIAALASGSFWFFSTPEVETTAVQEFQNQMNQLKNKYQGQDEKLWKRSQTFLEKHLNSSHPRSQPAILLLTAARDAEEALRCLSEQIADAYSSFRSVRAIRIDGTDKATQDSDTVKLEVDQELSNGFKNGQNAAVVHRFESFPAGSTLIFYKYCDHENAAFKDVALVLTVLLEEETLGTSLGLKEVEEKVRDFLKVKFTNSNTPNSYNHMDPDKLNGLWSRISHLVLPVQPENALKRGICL
# [20] = target: Alpha-bungarotoxin (Bungarus multicinctus) (UniProt P60615); assay: compounds binding labelled alpha-BTX control protein – biochemical, small-molecule microarray, Alexa647 label, 635/667 nm fluorescence, artefact control for SMM control protein annotation, profiling panel (AID 1117); settings: alpha-BTX-A647 binding fluorescence, higher = more signal
# Sequence of Alpha-bungarotoxin (Bungarus multicinctus) (P60615 whole entry, looked up): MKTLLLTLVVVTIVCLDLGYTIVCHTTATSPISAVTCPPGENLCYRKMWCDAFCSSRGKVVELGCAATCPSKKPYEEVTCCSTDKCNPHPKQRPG
Structure (SMILES),composite z-score [1],composite z-score [2],composite z-score [3],z-score [4],composite z-score [5],composite z-score [6],composite z-score [7],composite z-score [8],composite z-score [9],composite z-score [10],composite z-score [11],z-score [12],composite z-score [13],composite z-score [14],composite z-score [15],composite z-score [16],composite z-score [17],composite z-score [18],composite z-score [19],composite z-score [20]
COC(=O)[C@@]1(Cc2ccc(OC)cc2)[C@H]2c3cc(C(=O)N(C)C)n(Cc4ccccn4)c3C[C@H]2CN1C(=O)c1ccccc1,1.04,1.2,1.36,-1.71 (inactive),-0.024,-0.305,-0.627,-0.317,-0.659,-1.71,-0.0851,-0.741,-0.479,2.86,1.41,0.0859,0.645,1.86,3.05,1.13
COC(=O)[C@@]1(Cc2ccc(F)cc2)[C@H]2c3cc(C(=O)N(C)C)n(Cc4ccccc4)c3C[C@H]2CN1C(=O)c1ccccc1,1.18,1.06,0.971,-0.376 (inactive),0.483,-0.159,-0.22,0.827,-0.251,0.766,1.35,0.185,-0.496,1.11,0.363,-0.0977,1.17,1.59,-0.3,2.56
Cc1ccccc1C(O)C1C=CC2C(=O)N(c3ccccc3)C(=O)C2N1Nc1ccc(C(C)C)cc1 (stereo not given),0.623,0.456,0.857,0.26 (inactive),0.971,1,0.304,1.23,-0.372,0.625,0.944,1.11,0.262,1.22,0.618,-0.0721,0.14,0.209,0.0331,1.16
COC(=O)[C@@]1(Cc2ccccc2)[C@H]2c3cc(C(=O)N(C)C)n(Cc4ccsc4Br)c3C[C@H]2CN1C(=O)c1ccccc1,-0.0533,0.894,1.17,-1.3 (inactive),1.02,0.439,-0.354,1.12,-0.506,0.669,1.41,-3.07,-0.329,1.79,0.463,0.107,0.342,1.2,0.905,0.626
COc1cccc(-c2cccc(=O)o2)c1,1.37,0.956,0.513,0.742 (inactive),0.423,-0.21,0.482,0.148,0.143,1.15,-1.17,0.473,0.361,-0.753,-0.454,0.153,0.475,0.192,0.628,0.141
C=CCNC(=O)[C@@H]1[C@H]2C(=O)O[C@H](c3ccccc3)[C@H](c3ccccc3)N2[C@H](c2ccc(O)cc2)[C@@]12C(=O)Nc1ccc(C#CCNC(N)=O)cc12,0.213,-0.3,0.778,0.788 (inactive),0.0464,-0.489,-0.219,-0.164,-0.732,-0.0122,1.28,-0.365,-1.09,-0.0555,-0.28,-0.124,0.157,-0.125,1.4,-0.234
COc1ccc([C@H]2OC[C@@H]3C[C@@H](Cc4ccccc4)C(=O)N32)cc1,0.143,-0.191,-0.435,0.247 (inactive),1.3,0.228,0.424,0.821,0.326,-0.0187,-0.235,-0.859,0.311,-0.05,-0.317,-0.0203,-0.0146,-0.0273,0.53,-0.429
CC(C)C(O)C1C=CC2C(=O)N(c3ccccc3)C(=O)C2N1Nc1ccc([N+](=O)[O-])cc1 (stereo not given),0.0242,0.814,0.761,0.735 (inactive),0.635,0.368,-0.0978,0.29,-0.467,0.85,1.2,0.285,-0.217,0.594,0.308,0.261,0.0358,0.202,1.34,0.801
COC(=O)C(CC#Cc1ccc2c(c1)[C@]1(C(=O)N2)[C@H](c2ccc(OCCO)cc2)N2[C@H](c3ccccc3)[C@H](c3ccccc3)OC(=O)[C@H]2[C@@H]1C(=O)Nc1nc2ccccc2s1)C(=O)OC,0.842,-0.348,0.0051,-0.0218 (inactive),1.03,1.28,0.313,1.09,0.42,0.0864,1.4,-1.65,0.582,1.55,0.489,-0.0195,-0.0119,-0.267,1.03,1.11
COC(=O)[C@H](Cc1ccccc1)N1CC2=C[C@@H](C3CC3)n3c(=O)n(C)c(=O)n3[C@H]2[C@@H]1[C@@H](O)Cc1ccccc1,0.711,-0.412,-0.5,-0.515 (inactive),0.617,0.658,0.217,0.868,0.312,0.289,1.35,-1.08,0.41,-0.319,0.0057,-0.0718,-0.0035,0.0121,0.685,-0.0518
COC(=O)[C@@]1(CCS(=O)(=O)c2ccccc2)N=C(c2ccc(OCCCO)cc2)O[C@H]1c1ccccc1CN=[N+]=[N-],1.21,1.11,1.2,0.362 (inactive),0.336,1.24,0.143,1.01,-0.0332,0.799,0.797,-2.38,-0.343,1.72,0.373,-0.0539,0.0469,0.647,1.13,0.829
COCCOC(=O)N1C(=O)[C@@]2(c3cc(C#CCCO)ccc31)[C@H](C(=O)N1CCCCCCC1)[C@H]1C(=O)O[C@H](c3ccccc3)[C@H](c3ccccc3)N1[C@@H]2c1ccc(OCCO)cc1,1.4,2.52,1.49,0.713 (inactive),0.888,0.704,1.59,1.55,1.63,1.67,1.39,-0.616,1.01,2.13,1.05,0.933,0.953,1.99,3.97,2.01
CCOC(=O)C1=C[C@@H](C(C)(C)C)N(S(=O)(=O)c2ccc(C)cc2)[C@H]1c1ccc(F)cc1,0.592,0.75,0.4,-0.711 (inactive),0.81,1.29,0.395,1.23,0.402,0.556,1.41,-1.59,0.653,1.49,0.083,0.0668,-0.1,0.509,0.992,1.15
COc1ccc(/C=C/C=O)cc1,-0.166,-0.201,-0.32,-0.903 (inactive),0.188,0.0929,-0.0607,0.679,0.406,0.664,-0.15,0.788,0.0844,-1.14,-0.732,-0.228,-0.253,0.148,0.0921,-0.117
COCCOC(=O)N1C(=O)[C@@]2(c3cc(C#CCC(C(=O)OC)C(=O)OC)ccc31)[C@H](c1ccccc1OCCO)N1[C@H](c3ccccc3)[C@H](c3ccccc3)OC(=O)[C@H]1[C@@H]2C(=O)NC[C@H](O)c1ccccc1,1.36,0.877,0.326,3.84 (inactive),1.05,1.29,1.17,1.23,0.66,0.619,0.948,-2.28,1.44,0.832,0.277,0.0718,0.275,0.237,0.876,0.926
CCCCN1CC=CC23O[C@@H]4C=CCCOC(=O)C4[C@H]2C(=O)N(CCCCCCO)[C@@H]3C1=O (stereo not given in full),1.45,-0.466,-0.112,0.705 (inactive),-1.22,-0.163,-0.677,-0.187,-1.21,-0.39,0.748,-0.485,-1.11,-0.235,-0.0631,-0.274,-0.117,-0.413,0.999,-0.324
CC(C)=CCCC(C)=CC(O)C1C=CC2C(=O)N(C)C(=O)C2N1Nc1ccccc1 (stereo not given),0.854,0.473,0.55,3.04 (inactive),0.914,1.31,1.52,1.47,0.893,1.07,1.45,-2.28,0.457,1.99,0.73,0.0597,-0.0362,1.3,0.524,2.04
O=C(CS)NCCCCCCNC(=O)[C@@H]1C[C@@H]2C(=O)NCC(=O)N2[C@@H]1c1cccc(OCCO)c1,1.49,-0.293,0.632,0.288 (inactive),0.331,0.837,-0.149,-0.16,0.139,-0.755,1.41,-0.895,-0.709,2.44,-0.215,-0.177,-0.188,-0.652,1.21,1.1
COc1cc2c(cc1OC)CN(C(=O)[C@@H]1[C@H]3C(=O)O[C@H](c4ccccc4)[C@H](c4ccccc4)N3[C@H](c3ccccc3OCCO)[C@@]13C(=O)Nc1ccc(C#CCCO)cc13)CC2,1.53,0.235,0.547,0.107 (inactive),0.885,0.926,0.179,0.896,0.249,0.91,1.35,-2.36,0.268,1.16,0.104,-0.133,0.292,1.16,2.22,1.49
O=C1C2C=CC(C(O)CCc3ccccc3)N(Nc3ccccc3F)C2C(=O)N1c1ccccc1 (stereo not given),1.17,0.909,1.09,-0.0383 (inactive),1.25,1.31,0.359,1.31,-0.242,1.04,1.29,-0.83,-0.208,0.611,0.11,0.229,0.13,1.03,1,0.324
C=CC[C@@]1(C(=O)NCCN2CCOCC2)N=C(c2ccc(OCCCO)cc2)O[C@@H]1c1ccccc1N=[N+]=[N-],0.241,1.09,1.03,-0.656 (inactive),0.0038,-0.142,0.539,0.255,-0.0358,1.72,0.446,-1.23,0.187,1.26,0.581,-0.1,-0.215,-0.0119,1.76,0.841
